According to the supplement of paper PMC3334620:
Over roughly 33,000 sequences, “E-score (-0.5 to 0.5)” has its median near -0.01; the highest 2% begin near 0.26. What follows is part of a selection rich in the highest values, with near analogues and random picks from the rest.

These sequences were tested against Ste12 (UniProt P13574) (assay: PBM E-score (8-mer binding enrichment) (E-score (-0.5 to 0.5)); higher = stronger / more preferred TF binding). Conditions: protein concentration: 200 nM; construct: GST-DNA-binding domain.
Sequence of UniProt P13574 (P13574 whole entry, the tested form may be a part): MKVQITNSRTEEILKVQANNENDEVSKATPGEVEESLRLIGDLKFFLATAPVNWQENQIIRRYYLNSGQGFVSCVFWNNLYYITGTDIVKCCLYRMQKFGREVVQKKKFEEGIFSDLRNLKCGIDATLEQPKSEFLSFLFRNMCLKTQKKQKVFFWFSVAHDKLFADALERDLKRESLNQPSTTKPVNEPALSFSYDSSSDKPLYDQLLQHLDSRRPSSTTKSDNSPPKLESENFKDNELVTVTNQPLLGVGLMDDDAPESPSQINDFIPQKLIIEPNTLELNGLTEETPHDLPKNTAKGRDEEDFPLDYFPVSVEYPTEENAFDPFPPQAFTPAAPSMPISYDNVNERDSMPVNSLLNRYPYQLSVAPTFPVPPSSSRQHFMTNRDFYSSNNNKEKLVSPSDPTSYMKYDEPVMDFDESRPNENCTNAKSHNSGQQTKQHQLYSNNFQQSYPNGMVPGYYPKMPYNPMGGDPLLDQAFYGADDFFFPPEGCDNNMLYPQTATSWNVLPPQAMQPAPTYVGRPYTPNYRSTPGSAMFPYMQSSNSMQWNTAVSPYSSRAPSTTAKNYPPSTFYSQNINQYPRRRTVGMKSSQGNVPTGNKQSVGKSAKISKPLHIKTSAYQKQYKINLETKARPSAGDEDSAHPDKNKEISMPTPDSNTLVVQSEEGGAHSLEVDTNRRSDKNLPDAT
Summary of the method: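 Full-length yeast transcription factors or their DNA-binding domains, GST-tagged and expressed with PURExpress, were applied at about 100-200 nM to universal all-10-mer Agilent arrays. These arrays had been made double-stranded by primer extension on fresh or once-stripped slides. Detection used fluorescent anti-GST, normalisation used masliner, and E-scores for ungapped eight-base words pooled with reverse complements came from the Universal PBM Analysis Suite.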

Sequence	PBM E-score
ACGTTTCG	0.297
CCCCCGCC	-0.0801
AAATCTGC	0.0398
ACATCTTA	-0.0589
GTACCAAA	0.0457
ATCTAAAA	0.285
TACTGGAA	0.182
ATTAAAAC	0.313
AACATAAG	0.289
AGCTAGTC	-0.133
GTGTGAAC	0.169
CCCAGACC	-0.0973
GGAAAACA	0.177
CAAAACGC	0.229
CGTTACAG	0.146
CCAGAGTA	0.03
AACATAAC	0.0575
GTTCAGAA	-0.0378
GAATTCTC	0.262
CTGTAACA	0.268
GTTCCGAA	0.137
CACATAAG	0.044

Sequence	PBM E-score
GAAAGAAA	0.297
CTCCCCGA	0.0416
AAAATAAT	0.293
AATGGGGG	-0.187
CTGGCTAA	-0.0552
AAACATGT	0.301
ACCAACAG	-0.042
CCGGTCTA	-0.191
AGGGCCAC	-0.202
CGAAAAAG	0.212
AACCATCT	0.0768
TATAAAGA	0.0307
CACAAGGG	-0.194
GCAAACAA	0.146
ATTCCCTG	0.0875
AAACACAA	0.291
TCCACAAA	0.14
CTGAACGA	-0.167
GGGTTTCA	0.435
CGTTTTGA	0.275
CGGAAAAA	0.343
ATCCCTTG	-0.0717

Sequence	PBM E-score
GGTTTCCA	-0.0565
TCAAAAGA	0.202
AAACACAC	0.243
ACTAAAGC	0.0971
GATCAAGC	-0.0184
ATGACTAG	-0.183
GTAACAAA	0.312
ACAGGATG	0.0588
ATTTGAAC	0.123
GCCGCGGA	0.0303
AGGCTCGG	-0.112
CTAAAAGA	0.0876
AAAAGTGA	0.267
CCCGTCTA	-0.125
AATAAAAT	0.183
CTATTTTA	0.232
CTAAAAAG	0.218
ACCACCGG	-0.0277
ACTTCCCT	-0.0919
CTCCCCTA	-0.0541
AAACGGAG	0.0885
AGATTTAA	0.0444

Sequence	PBM E-score
CTCTGAAA	0.294
AAAACCTA	0.283
GAACTTAA	0.115
AAACGCGG	0.264
CGCAGAAC	-0.122
CTCAATCC	0.0296
TTATATAA	0.176
GCAATATA	0.149
AAAACGAA	0.237
GGTAAACA	0.28
CCTTAAAA	0.162
AACAATAA	0.301
GAAATAAC	0.121
AAACGTTA	0.0762
ATTGCCCC	0.0929
TAAATAAA	0.228
ATAGCCTG	-0.0913
ACGCTTGC	-0.116
AGAAAAGC	0.127
CTAATATA	0.0456
